MARV entry inh = inhibitors of Marburg virus binding or entry into cells; Marburg virus pseudotype entry/binding inhibition, cell-based; Potency, µM (titrated, usually from 49.2 µM), without a hit: at the highest dose activity change, negative = inhibition, most hits filed as inhibitors; 6.5% of 18,000 active
LASV entry inh = inhibitors of Lassa virus binding or entry into cells; Lassa virus pseudotyped entry inhibition, cell-based qHTS; Potency, µM (top dose mostly 49.2 µM), for the others: top-dose activity change, negative = inhibition, usual class: inhibitors; 4.1% of 18,000 active
* hit, by the source's call; ! = not active in a repeat; [ ] = dose if it differs, or a comment. Shown are actives, neighbours in structure and some others; about 8% of the full set was active somewhere. Calls follow the shape of the full dose curve; tested in HEK293 cells. % is scaled to controls: 0 for no effect and ±100 for the full control effect; potency is read from the fitted curve at half-maximal effect.

What do the screens show for `C[C@@H]1CC[C@H]2C(=O)N(Cc3ccc(Cl)cc3)C[C@@H](O)CN2[C@@H]1c1ccc(Br)cc1`?
MARV entry inh: -14.8%[8.59 µM]; LASV entry inh: -1.6%[8.59 µM]

What do the screens show for `C[C@@]12CC[C@H](O)C[C@@H]1CC[C@H]1[C@@H]2C[C@@H](O)[C@]2(C)[C@@H](C3=CC(=O)OC3)CC[C@]12O`?
MARV entry inh: 1.41µM*; LASV entry inh: 3.55µM*

Results for CC(=O)N[C@@H]([C@@H](O)[C@H](O)[C@H](O)CO)[C@@H](O)CC(=O)C(=O)O ?
MARV entry inh: inconclusive; LASV entry inh: -6.9%

How did N[C@H](C(=O)O)[C@@H](O)c1ccc(O)c(O)c1 do in these assays?
MARV entry inh: 1.25µM*; LASV entry inh: inconclusive

How did CCCC=Cc1ccc(CN2C(C(C)C)C(=O)N(Cc3cn(CCC4OCCO4)nn3)CCS2(=O)=O)cc1 (stereo unspecified) do in these assays?
MARV entry inh: -25.2%

What do the screens show for `O=C(OC1CNC(C#Cc2cc3ncnc(Nc4ccc(OCc5cccc(F)c5)c(Cl)c4)c3s2)C1)N1CCOCC1` (stereo unspecified)?
MARV entry inh: 12.5µM*; LASV entry inh: inconclusive

What do the screens show for `Cc1ccccc1CN1[C@@H](CC(C)C)COc2c(Cl)cccc2S1(=O)=O`?
MARV entry inh: -24.2%; LASV entry inh: 14.7%

What do the screens show for `Cc1cc(C(=O)Nc2cccc(-c3nc(CNC(=O)c4ccccc4C(F)(F)F)c(C)o3)c2)c(C)o1`?
MARV entry inh: -28.0%; LASV entry inh: inconclusive

What do the screens show for `CCc1cc(C(=O)NCC2Cc3cc(C)cc(-c4cc(C(C)=O)ccc4F)c3O2)n(C)n1` (stereo unspecified)?
MARV entry inh: -16.8%; LASV entry inh: 3.9%

Results for COc1ccccc1-c1cncnc1NCc1cccc(C)c1 ?
MARV entry inh: -17.0%; LASV entry inh: -4.8%

Results for C#CCCCON=C1C[C@@H](O)[C@H](O)[C@H]2[C@@H]3C(=O)N(Cc4ccc5c(c4)OCO5)C(=O)[C@@H]3CC[C@H]12 ?
MARV entry inh: inconclusive; LASV entry inh: 2.8%[8.59 µM]

What do the screens show for `COC(=O)NC(C=Cc1ccccc1)C(C(C)=O)C(=O)OC` (stereo unspecified)?
MARV entry inh: inconclusive; LASV entry inh: -11.1%[8.59 µM]

Results for CCC(=O)O[C@H]1[C@H](O[C@@H]2[C@@H](C)[C@H](O[C@H]3C[C@@](C)(OC)[C@@H](O)[C@H](C)O3)[C@@H](C)C(=O)O[C@H](CC)[C@@](C)(O)[C@H](O)[C@@H](C)C(=O)[C@H](C)C[C@@]2(C)O)O[C@H](C)C[C@@H]1N(C)C ?
MARV entry inh: 10µM*; LASV entry inh: 25.1µM*

How did O=C(O)CCC(=O)c1ccc(-c2ccccc2)cc1 do in these assays?
MARV entry inh: 0.1µM*!; LASV entry inh: 11.0%[17.8 µM]

How did COC1=CC(=O)C=C(OC)C1=O do in these assays?
MARV entry inh: 7.08µM*; LASV entry inh: 10µM*

How did CCN1C(=NCc2cccc(C(F)(F)F)c2)NC(c2cccc(F)c2)C(C(=O)OC)=C1C (stereo unspecified) do in these assays?
MARV entry inh: 36.0%[8.59 µM]; LASV entry inh: 11.8%[8.59 µM]

What do the screens show for `NS(=O)(=O)c1ccc(N=Nc2c(O)[nH]c3ccc(C(=O)NCc4ccncc4)cc23)cc1`?
MARV entry inh: 25.7%

How did CN(C)c1ccc(-c2nccc(NCc3ccccc3)n2)cc1 do in these assays?
MARV entry inh: inconclusive; LASV entry inh: -18.0%

How did c1ccc2sc(C3(N4CCCC4)CCCCC3)cc2c1 do in these assays?
MARV entry inh: 6.31µM*; LASV entry inh: 0.6%

What do the screens show for `C[C@@H]1[C@@H](c2ccccc2)Oc2c(Cl)cccc2S(=O)(=O)N1Cc1cccc(Cl)c1`?
MARV entry inh: 15.6%; LASV entry inh: -10.4%

What do the screens show for `C=CCOC(=O)N[C@H](C(C(=O)OC)=C(C)NCc1ccccc1)c1cccc(OC)c1`?
MARV entry inh: -13.4%[8.59 µM]; LASV entry inh: 7.0%[8.59 µM]

How did COCCN1C(=O)NC(c2ccc(Br)cc2)C(C(C)=O)=C1C (stereo unspecified) do in these assays?
MARV entry inh: 63.1%[8.59 µM]; LASV entry inh: 2.2%[8.59 µM]

How did O=C1C2=C(C(=O)c3ccccc31)[C@H]1O[C@](c3ccsc3)(Cc3ccccc31)O2 do in these assays?
MARV entry inh: -7.7%[8.59 µM]; LASV entry inh: -7.7%[8.59 µM]

How did CO/N=C(\C(=O)N[C@@H]1C(=O)N2C(C(=O)[O-])=C(C[n+]3ccc(N)n3CCO)CS[C@H]12)c1csc(N)n1 do in these assays?
MARV entry inh: -12.5%; LASV entry inh: -18.7%

How did Cc1ccc(S(=O)(=O)NCl)cc1 do in these assays?
MARV entry inh: -13.2%; LASV entry inh: -9.9%

Results for Nc1ccccc1 ?
MARV entry inh: -3.4%; LASV entry inh: -10.0%

Results for CC(=O)N1C(=O)NC(C)=C(C#N)C1c1ccccc1 (stereo unspecified) ?
MARV entry inh: -10.4%[8.59 µM]; LASV entry inh: 11.4%[8.59 µM]

Results for COc1cc(Nc2c(C#N)cnc3cc(OCCCN4CCN(C)CC4)c(OC)cc23)c(Cl)cc1Cl ?
MARV entry inh: 7.08µM*; LASV entry inh: inconclusive

What do the screens show for `Clc1ccc(C(OCCN2CCCCC2)c2ccccc2)cc1` (stereo unspecified)?
MARV entry inh: 12.6µM*; LASV entry inh: inconclusive

How did COC(=O)C1=NN=C(C(=O)OC)[C@@]2(C)c3ccccc3NC12 (stereo partly specified) do in these assays?
MARV entry inh: 44.1%[8.59 µM]; LASV entry inh: 13.0%[8.59 µM]

Results for CCCCCCCCCCCCCCCC[n+]1ccccc1 ?
MARV entry inh: 12.6µM*; LASV entry inh: 22.4µM*

What do the screens show for `C[C@@H]1O[C@@H](OC2CC(O)C3(CO)C4C(CCC3(O)C2)C2(O)CCC(C3=CC(=O)OC3)C2(C)C[C@H]4O)[C@H](O)[C@H](O)[C@H]1O` (stereo partly specified)?
MARV entry inh: 0.224µM*; LASV entry inh: 0.178µM*

How did COCOCCn1cc(CN2CCS(=O)(=O)N(Cc3ccc(-c4ccc(F)cc4)cc3)C(C)C2=O)nn1 (stereo unspecified) do in these assays?
MARV entry inh: 23.9%; LASV entry inh: -17.1%

Results for O[C@@H]1[C@@H]2c3cc4c(cc3CN3CCC(=C[C@@H]1O)[C@H]23)OCO4 ?
MARV entry inh: 2.51µM*; LASV entry inh: inconclusive

What do the screens show for `CCCCc1ccc2nc(NC(=O)OC)[nH]c2c1`?
MARV entry inh: -16.3%[17.8 µM]; LASV entry inh: -3.4%[17.8 µM]

How did CC(=O)Nc1ccc(-c2c(C)cc3oc(=O)cc(-c4ccccc4)c3c2C)cc1 do in these assays?
MARV entry inh: -21.7%; LASV entry inh: 7.94µM*

What do the screens show for `O=S1(=O)C=CCN1Cc1ccc(F)cc1`?
MARV entry inh: -4.9%; LASV entry inh: -26.9%

What do the screens show for `COC(=O)[C@H]1[C@H](CCc2ccccc2)NC(=O)N(Cc2ccccc2)[C@H]1C`?
MARV entry inh: -14.7%[8.59 µM]

Results for CNC(=O)c1cncc(C=Cc2c(C)cccc2C)c1 ?
MARV entry inh: inconclusive; LASV entry inh: 34.7%

How did COc1ccc(/C=C\C(=O)Nc2ccccc2C(=O)O)cc1OC do in these assays?
MARV entry inh: 39.8µM*; LASV entry inh: 20µM*

Results for CN1[C@@H]2CC[C@H]1CC(OC(c1ccc(F)cc1)c1ccc(F)cc1)C2 (stereo partly specified) ?
MARV entry inh: 7.94µM*; LASV entry inh: 14.1µM*

Results for FC(F)(F)c1cc(CO[C@H]2CCCN[C@H]2c2ccccc2)cc(C(F)(F)F)c1 ?
MARV entry inh: 10µM*; LASV entry inh: 25.1µM*

How did CCCN(CCC)C(=O)C(CCC(=O)OCCCN1CCN(CCOC(=O)Cc2c(C)n(C(=O)c3ccc(Cl)cc3)c3ccc(OC)cc23)CC1)NC(=O)c1ccccc1 (stereo unspecified) do in these assays?
MARV entry inh: 14.1µM*; LASV entry inh: 22.4µM*

Assay outcomes: PubChem BioAssay, National Center for Advancing Translational Sciences (NCATS)
